# About 2,900 (47%) of roughly 6,200 compounds were called active. So high a share suggests a set chosen from earlier hits. The list shows a part of the results. Unmarked numbers belong to inactive results. Cut-off read from the data, not from the text of the source: active = inhibition above about 50%; inactive = the rest.
# Experiment: Mycobacterium tuberculosis growth inhibition, primary screen (AID 1259343)
# Details: inhibition: at 10 µM, active compounds read high; outcome: 10 uM
row,Compound,inhibition
1,O=S(N1CCc2ccccc2C1)C12CC3CC(CC(C3)C1)C2 (stereo not given),80.3% (active)
2,CNc1cc(C(=O)NS(=O)(=O)c2ccccc2)cc(Cl)n1,55.1% (active)
3,CCOC(=O)c1nn(-c2ccc(OCC)cc2)c2nnc(Cc3cccnc3)c(=O)n12,-11.2%
4,N#Cc1cccc(NC(=O)C2C3CC4CC(C3)CC2C4)c1 (stereo not given),28.5%
5,CC1(C)CC(C=Cc2cccs2)=Nc2ccccc2S1,-37.6%
6,CSc1nnc(COc2ccccc2Cl)n1C1CC1,1.97%
7,CCCCNC(=O)c1ccc(C)c(OCC)c1,-17.8%
8,COc1cc(OC)nc(Nc2nc(C(N)Cc3ccc(F)cc3)cs2)n1 (stereo not given),71.1% (active)
9,Cc1ccc(S(=O)(=O)NCC(C)n2nc(C)cc2C)cc1 (stereo not given),10.1%
10,CC(C)OCCCNc1ncnc2c1c(-c1ccccc1)cn2-c1ccccc1,101% (active)
11,COc1ccc(C(=O)N2CCOC(CCc3ccccc3)C2)cc1F (stereo not given),57.4% (active)
12,CCCCC1C=CCN1C(=O)c1c(O)cccc1O (stereo not given),3.76%
13,O=C(CN1CCN(C(=O)C2CCCO2)CC1)Nc1ccc(-c2ccccc2)cc1 (stereo not given),4.56%
14,CC1CCc2c(sc3nc[nH]c(=S)c23)C1 (stereo not given),2.8%
15,O=[N+]([O-])c1cc(S(=O)(=O)Nc2ccc(Br)cc2)ccc1Cl,66.2% (active)
16,Cc1nc(-n2nc(-c3cccs3)cc2NC(=O)c2ccc(F)cc2)[nH]c(=O)c1C,99.3% (active)
17,COc1ccc(OCc2nc(C(=O)N3CCC3c3ccc(F)cc3)co2)cc1 (stereo not given),28.5%
18,COc1cccc(-c2ccccc2NC(=O)C2CCN(Cc3ccc(OC)c(C)c3)CC2)c1,92% (active)
19,O=S(=O)(Nc1cccc(Br)c1)c1ccc(Cl)s1,84.1% (active)
20,COCC(=O)Nc1nc2cc(C(F)(F)F)ccc2n1Cc1ccco1,62.6% (active)
21,Ic1ccc(OCCN2CCc3ccccc3C2)cc1,46.5%
22,CN(Cc1ccc2c(c1)OCCO2)Cc1cc(-c2ccccc2)no1,37.6%

row,Compound,inhibition
1,CN(C(=O)c1ccccc1)c1nnc(C23CC4CC(CC(C4)C2)C3)s1,70% (active)
2,N#CC(C#N)=C1C=C2C=C(N3CCCCCC3)CCC2CC1 (stereo not given),73.5% (active)
3,CCCCCOc1ccc(Nc2cc(-c3cccc(N)c3)ncn2)cc1,5.27%
4,O=C(O)c1cnc(/C=C/c2cccc(C(F)(F)F)c2)s1,-17.4%
5,CC(=O)CSc1nc(C)nc2sc3c(c12)CCCC3,10%
6,CC(=O)N1CCC(NC(=O)c2ccc(Oc3ccccc3)cc2)CC1,16.9%
7,CCc1ccc(C2C=C(c3ccc(F)cc3)Nc3nnnn32)cc1 (stereo not given),80.2% (active)
8,FC(F)(F)c1ccc(Oc2ccc3c(C4CC4)noc3n2)cn1,92.3% (active)
9,Cc1ccc(OP(N)(=O)Oc2ccc(C)cc2)cc1,-4.77%
10,O=C(NCC1CC1)c1cc(-c2ccc(Br)cc2)n[nH]1,2.7%
11,O=C(Nc1ccc(Oc2ccccc2)cc1)C1=COCCO1,49.4%
12,COc1cc(NC(=O)c2ccc(C)o2)cc(OC)c1,81.4% (active)
13,O=C1c2ccccc2S(=O)(=O)N1Cc1ccccc1Oc1ccccc1,8.36%
14,Clc1ccc(C2CCCN(Cc3nc(-c4ccccn4)no3)C2)cc1 (stereo not given),73% (active)
15,CN(C)CCCNc1cc(C(C)(C)C)nc2c(-c3ccc(Cl)cc3)cnn12,36.7%
16,CCCC(C)C1(CC)C(=O)NC(=S)NC1=O (stereo not given),32.6%
17,O=C(Nc1ccc2c(c1)CN(C(=O)CCCc1cccs1)CC2)c1ccccn1,54.1% (active)
18,Cc1cc(CN2CCN(c3c(Br)cnc4nc(-c5ccc(N6CCN(C)CC6)cc5)[nH]c34)CC2)no1,23.4%
19,Cc1ccc(-c2nc3c(NCc4cccc(N(C)C)c4)nccc3[nH]2)cc1,65.2% (active)
20,COc1ccc(-c2coc3c(O)c(OC)ccc3c2=O)cc1,67% (active)
21,CCC(Nc1ccccc1)c1nc(C2CCC2)no1 (stereo not given),44.9%
22,Cn1c(=O)c([N+](=O)[O-])c(N2CCN(Cc3ccc(Cl)cc3Cl)CC2)c2ccccc21,40.7%

row,Compound,inhibition
1,Oc1cc(OCCN2CCN(Cc3ccc4c(c3)OCO4)CC2)ccc1-c1[nH]ncc1-c1ccccc1,81.6% (active)
2,CCn1c(O)c(C(C)=Nc2ccnn2C2CCCCC2)c(=O)n(CC)c1=S,100% (active)
3,CC1CCN(C(=O)CCc2nc(-c3ccc(F)cc3)no2)CC1,87.9% (active)
4,COC(=O)c1ccc(CN(Cc2cccc(OC)c2OC)C2CC2)o1,83.8% (active)
5,CCN(C)CC1CCN(C(=O)CC2CCC(c3ccccc3)CC2)C1 (stereo not given),-3.03%
6,COc1ccccc1CN(Cc1cccc(C(F)(F)F)c1)Cc1nc(C(=O)O)co1,9.16%
7,COc1cccc(CNC(=O)N(C)Cc2ccc(C(C)C)cc2)c1,85.7% (active)
8,O=C(NC1CCCC1)c1cc(-c2cccs2)on1,93.6% (active)
9,CCOc1cc(C2=NN(c3ccc(C)cc3)C(=O)CC2)ccc1O,6.87%
10,Cc1cccc(OCCCn2c(=O)oc3ccc(C)cc32)c1,79.4% (active)
11,CN(c1ccccc1)S(=O)(=O)c1cccc(NC(=O)C2CC2)c1,95% (active)
12,Cc1nc(-n2nc(-c3ccco3)cc2NC(=O)C2CC2)[nH]c(=O)c1C,99.8% (active)
13,CC(C)(C)c1csc(NC(=O)c2ccc(Cl)s2)n1,-24%
14,Cc1nc(-n2nc(C3CC3)cc2NC(=O)c2cccc(F)c2)[nH]c(=O)c1C,100% (active)
15,Nc1nc(-c2ccc(I)cc2)cs1,inactive
16,Cc1ccc(Cc2nc(CSCCc3ccccc3)cs2)cc1,63.4% (active)
17,CNC(=O)c1sc(N2CCN(c3ccccc3F)CC2)nc1C,33.2%
18,Oc1ccccc1CN1CCCn2cccc2C1c1cccc(C(F)(F)F)c1 (stereo not given),22.1%
19,Cc1nn2c(NCCOCCO)cc(C(C)(C)C)nc2c1-c1ccccc1Cl,19.6%
20,Cc1ccc(C)c(C=c2sc(=CC(=O)C(C)(C)C)[nH]c2=O)c1,inactive
21,O=C(Cn1nc(-c2ccc(F)cc2)oc1=O)N1CCSc2ccccc21,80.5% (active)
